Experiment [1] deals with Pyruvate kinase PKM (Homo sapiens) (UniProt P14618). In words: qHTS Assay for Activators of Human Muscle Pyruvate Kinase (AID 954; active = well fitted curve in the direction sought with a large enough effect, not every such curve was filed as active). In short, it runs like this: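 Screening used highly purified human pyruvate kinase M2 under submaximal activity, with PEP at its Km and ADP below Km. After an hour at room temperature, ATP was read by luciferase luminescence.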
Sequence of Pyruvate kinase PKM (Homo sapiens) (P14618 whole entry, looked up): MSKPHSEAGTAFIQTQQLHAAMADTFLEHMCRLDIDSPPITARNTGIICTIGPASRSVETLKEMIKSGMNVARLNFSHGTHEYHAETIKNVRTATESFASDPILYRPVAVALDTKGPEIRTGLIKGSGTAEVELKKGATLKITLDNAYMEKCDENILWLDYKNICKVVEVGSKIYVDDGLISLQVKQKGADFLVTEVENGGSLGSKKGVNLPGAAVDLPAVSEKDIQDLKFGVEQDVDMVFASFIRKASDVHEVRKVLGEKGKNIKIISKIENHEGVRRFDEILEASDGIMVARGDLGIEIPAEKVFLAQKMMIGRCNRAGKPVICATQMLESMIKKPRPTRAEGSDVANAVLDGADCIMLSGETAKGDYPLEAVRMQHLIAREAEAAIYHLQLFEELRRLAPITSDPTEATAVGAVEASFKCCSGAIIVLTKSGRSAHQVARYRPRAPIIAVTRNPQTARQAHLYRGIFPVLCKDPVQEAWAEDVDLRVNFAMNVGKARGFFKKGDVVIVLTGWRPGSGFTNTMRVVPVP
(qHTS replaces the single test concentration by a dilution series.)

The nature of experiment [2]: MultiTox-Fluor Cytotoxicity Assay - LYMP1-001 - Dead Cells (AID 946). The gist of the method:
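In this qHTS, 15 uM tetraoctylammonium bromide defined 100% and DMSO defined basal activity. Lymphoblastoid cells (LYMP1-001, 2500 per well) received compound for 16 hr at 37 C before a fluorogenic dead-cell substrate readout at 485/520 nm.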

Experiment [3] can be described thus: MultiTox-Fluor Cytotoxicity Assay - LYMP1-001 - Live Cells (AID 947).
The nature of experiment [4]: Cell Viability - LYMP1-002 - Assay at 16 hr (AID 948). The gist of the method:
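LYMP1-002 human lymphoblastoid cells, 2500/well; 5 hr 37 C; cpd 16 hr 37 C; CellTiter-Glo 30 min RT; luminescence (ATP). Concentration-response, Hill-fit AC50. Pos ctrl tetraoctylammonium bromide.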

Experiment [5] in a line: MultiTox-Fluor Cytotoxicity Assay - LYMP1-002 - Live Cells (AID 955).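 Also: cells exposed to compound for 16 hours.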 In short, it runs like this: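 In this qHTS viability format, lymphoblastoid cells (LYMP1-002, human) received compound for 16 hr at 37 C. Fluorogenic GF-AFC cleavage by viable cells was detected at 405/510 nm after 1 h at room temperature.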
The nature of experiment [6]: MultiTox-Fluor Cytotoxicity Assay - LYMP1-002 - Dead Cells (AID 960). Also: nearly all actives have a fitted effect of over 60% in size. In short, it runs like this: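 Concentration-dependent increases in membrane-leaked protease activity are quantified in LYMP1-002 cells after 16 hr treatment; values are normalized against DMSO and tetraoctylammonium bromide (15 uM) controls and AC50 derived by Hill modeling.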
A short description of experiment [7]: MultiTox-Fluor Cytotoxicity Assay - LYMP1-003 - Dead Cells (AID 961). Also: nearly all actives have a fitted effect of over 70% in size. The gist of the method:
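Acute toxicity is scored as increased dead-cell protease activity in human lymphoblastoid LYMP1-003 cells after 16 h compound exposure in complete culture medium. Activity is normalized to DMSO basal and 15 uM tetraoctylammonium bromide as full response.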

The nature of experiment [8]: MultiTox-Fluor Cytotoxicity Assay - LYMP1-003 - Live Cells (AID 962).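 Also: cells exposed to compound for 16 hours at 37 °C; cytotoxic hits lower the live-cell protease signal.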 In short, it runs like this: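 Human lymphoblastoid line LYMP1-003 in complete culture medium, treated 16 hr with titrated compounds. Viable cells quantified via cell-permeant GF-AFC substrate fluorescence; AC50 derived by Hill fitting.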
Experiment [9] in a line: Cell Viability - LYMP1-003 - Assay at 24 hr (AID 963). The gist of the method: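 The lymphoblastoid line was treated with titrated compounds for 24 hours, and viable cell number estimated from luciferase-based ATP luminescence.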
Experiment [10] is described as follows: Cell Viability - LYMP1-003 - Assay at 40 hr (AID 964). Also: nearly all actives have a fitted effect of over 60% in size. Also: potency is read from the fitted curve at half-maximal effect. The gist of the method: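 Acute toxicity is scored as a concentration-dependent loss of intracellular ATP in LYMP1-003 cells (2500/well, complete medium) after 40 hr at 37 C, measured by CellTiter-Glo luminescence; AC50 values derive from standard Hill modelling.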
Experiment [11] is described as follows: Cell Viability - LYMP2-003 (AID 965).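 Also: cells exposed to compounds for 24 h before reading; nearly all actives have a fitted effect of over 50% in size.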 In short, it runs like this: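 CellTiter-Glo luminescence (cellular ATP) after 24 h compound exposure at 37 C in complete medium; 2500 cells/well, 5 h settling beforehand. Concentration-response fitted to standard Hill equation for AC50. Tetraoctylammonium bromide served as positive control.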
Experiment [12] in a line: Cell Viability - LYMP2-005 (AID 967). Also: series mostly up to about 92 µM. The gist of the method:
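Steps: seed 2500 LYMP2-005 cells/well, incubate 5 h at 37 C, add compound, incubate 24 h at 37 C, add CellTiter-Glo, wait 30 min at RT, read luminescence. Concentration-response data fitted to Hill equation for AC50.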

The nature of experiment [13]: Cell Viability - LYMP2-009 (AID 968). Also: series mostly up to about 92 µM; nearly all actives have a fitted effect of over 55% in size.
Experiment [14] is described as follows: Cell Viability - LYMP2-011 (AID 969). Also: nearly all actives have a fitted effect of over 60% in size. The gist of the method: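 Cells seeded at 2500 per well rest 5 hr before compound addition, then incubate 24 hr at 37 C. CellTiter-Glo reagent is added for 30 min at room temperature before luminescence detection.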
A short description of experiment [15]: Cell Viability - LYMP2-013 (AID 970). Also: series mostly up to about 92 µM; nearly all actives have a fitted effect of over 55% in size. The gist of the method:
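In complete culture medium, human lymphoblastoid cells were dosed for 24 hr at 37 C, with tetraoctylammonium bromide (6.4pM to 92 uM) as positive control. Viability reflects luciferase-based ATP signal; AC50 derived from concentration-response curves.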

Experiment [16] in a line: Cell Viability - LYMP2-015 (AID 971). Also: nearly all actives have a fitted effect of over 55% in size. In short, it runs like this:
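AC50 values reflect Hill-model fits of ATP-based luminescence (CellTiter-Glo) from a human lymphoblastoid line, 2500 cells/well, treated 24 hr at 37 C.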

Experiment [17] in a line: Cell Viability - LYMP2-017 (AID 972).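 Also: series mostly up to about 92 µM; cells exposed to compound for 24 hours at 37 °C; nearly all actives have a fitted effect of over 55% in size.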 The gist of the method:
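In this qHTS format, lymphoblastoid cells in complete medium receive test compound for a day at 37 C before ATP content is quantified by luciferase luminescence. Reported AC50 figures come from standard Hill-equation curve fitting.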

Experiment [18] is described as follows: Cell Viability - LYMP2-019 (AID 973). Also: nearly all actives have a fitted effect of over 55% in size. In short, it runs like this:
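AC50 values come from Hill-equation modelling of qHTS concentration-response curves, where viability is measured as luciferase-based ATP luminescence in the lymphoblastoid line after 24 hr compound exposure in complete culture medium.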

Experiment [19] in a line: Cell Viability - LYMP2-004 (AID 966). Also: nearly all actives have a fitted effect of over 65% in size. In short, it runs like this: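 Viable-cell number estimated from ATP luminescence (CellTiter-Glo) in 2500 human lymphoblastoid cells/well after 24 hr at 37 C with compound. AC50 fitted to the standard Hill equation.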
Experiment [20] concerns the target Pyruvate kinase (Leishmania mexicana) (UniProt Q27686). Put plainly: qHTS Validation Assay for Activators of Leishmania Mexicana Pyruvate Kinase (AID 959). The gist of the method: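 Pyruvate kinase activity of E451W LmPYK (0.2 nM) was followed as ATP output after 1 h at room temperature with 0.5 mM PEP and 0.1 mM ADP, detected by PKLight luminescence.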

SMILES strings stand for the structures. Inconclusive results are not listed. Activity calls are given as the source filed them. Unless noted, calls follow the shape of the dose curve; as a rule, active = well fitted curve in the direction sought with a large enough effect; inconclusive = small, poorly fitted or top-dose-only effect, or another doubt; inactive = no such curve, though single readings can be large; an effect the other way counts as inactive or inconclusive.

Sequence of Pyruvate kinase (Leishmania mexicana) (Q27686 2-499 E452W): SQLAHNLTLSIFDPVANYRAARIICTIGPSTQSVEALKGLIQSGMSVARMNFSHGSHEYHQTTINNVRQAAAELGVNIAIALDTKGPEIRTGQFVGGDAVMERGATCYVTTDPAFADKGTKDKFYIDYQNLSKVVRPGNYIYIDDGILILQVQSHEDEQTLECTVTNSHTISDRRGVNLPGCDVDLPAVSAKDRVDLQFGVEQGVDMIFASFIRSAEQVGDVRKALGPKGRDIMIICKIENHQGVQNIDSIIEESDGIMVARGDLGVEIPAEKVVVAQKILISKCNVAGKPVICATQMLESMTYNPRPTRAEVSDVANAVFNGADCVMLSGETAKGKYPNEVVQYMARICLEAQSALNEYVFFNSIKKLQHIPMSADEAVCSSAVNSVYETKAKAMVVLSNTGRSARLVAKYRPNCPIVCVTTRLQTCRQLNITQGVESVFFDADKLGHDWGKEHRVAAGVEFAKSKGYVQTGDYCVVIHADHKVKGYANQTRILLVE

Take `CCOC(=O)C1=C[C@@]2(CC)CCCN3CCc4c(n1c1ccccc41)[C@H]32`: the call in experiment [1] was inactive.

With `NC(=O)c1cnccn1`, the result in experiment [2], in experiment [3], in experiment [4], in experiment [1], in [5] and in [6] was inactive. Moreover, the compound was called inactive in experiment [7], in [8], in [9], in experiment [11], in [12] and in experiment [13]. The compound was called inactive in experiment [14], in experiment [15], in [16], in experiment [17] and in experiment [18]. Also, the Potency entry in [10] is “inactive”.

In the case of `CCCC(CCC)C(=O)O`, the outcome in [2], in experiment [4], in experiment [1], in [5], in experiment [7] and in experiment [8] was inactive. Also, the outcome in experiment [9], in experiment [11], in experiment [19], in experiment [12], in experiment [13] and in experiment [14] was inactive. Also, the compound was classed as inactive in experiment [15], in experiment [16], in experiment [17] and in experiment [18]. Besides, the Potency entry in experiment [10] is “inactive”.

For the compound `CCCCNc1cc(C(=O)O)cc(S(N)(=O)=O)c1Oc1ccccc1`, in [1], the compound was called inactive.

As to `Cc1[nH]c(=O)c(C#N)cc1-c1ccncc1`, the result in experiment [1] was inactive.

As for `Cn1cnc([N+](=O)[O-])c1Sc1ncnc2nc[nH]c12`, the call in [2], in experiment [3], in experiment [4], in experiment [1], in [5] and in experiment [6] was inactive. Besides, the outcome in [7] and in [8] was inactive. In [10], the Potency was 2.51 µM (active).

Consider `Cc1ccc(N(CC2=NCCN2)c2cccc(O)c2)cc1`, for which the compound was classed as inactive in experiment [1].

In the case of `O=NN(CCCl)C(=O)NCCCl`, in experiment [1], the compound was classed as inactive.

As to `N[C@@H]1CONC1=O`, the outcome in [1] was inactive.

Consider `Nc1nc2ccc(OC(F)(F)F)cc2s1`, for which the compound was called inactive in experiment [1] and in experiment [20].

Take `NS(=O)(=O)c1cc2c(cc1Cl)NC=NS2(=O)=O`: the outcome in [2], in [3], in [4], in experiment [1], in experiment [5] and in experiment [7] was inactive. Further, the compound was classed as inactive in experiment [8], in [9], in [11], in [19], in [12] and in experiment [13]. The compound was called inactive in experiment [14], in experiment [15], in [16], in experiment [17] and in experiment [18]. For the same compound, the Potency result in [10] is “inactive”.

As for `Cc1[nH]c(=O)c(C#N)cc1-c1ccc2nccn2c1`, the result in experiment [1] was inactive.

The values above are taken from PubChem BioAssay (NCATS).
